Assay results published in PubChem BioAssay (Tox21).
Records with an inconclusive call do not appear. Entries that show only a call come without a potency. The source holds several records for some structures; these can differ, active in one and inactive in another. Active and inactive are the calls of the source. The call rests on the fitted dose curve; in most records, active means well fitted curve in the direction sought with a large enough effect in the repeat runs; inconclusive means weak or mixed curves; inactive means no such curve, though single readings can be large; an effect the other way counts as inactive or inconclusive.

Key:
[1] = A CellTox Green Cytotoxicity Assay to monitor cytotoxicity in HepG2 cells - 0 hour (AID 1224882); further: nearly all actives have a fitted effect of over 35% in size
How it was run: (§1)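 First, HepG2 cells (600/well) mixed with reagent were plated; second, after 5 h at 37 C they received compounds via pintool; third, fluorescence was measured at 0 h through 40 h at 8 h intervals.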

[2] = A CellTox Green Cytotoxicity Assay to monitor cytotoxicity in HepG2 cells - 32 hour (AID 1224883); further: nearly all actives have a fitted effect of over 50% in size; further: potency means the concentration at half of the fitted maximal effect
How it was run: as §1

[3] = A CellTox Green Cytotoxicity Assay to monitor cytotoxicity in HEK293 cells - 8 hour (AID 1224884); further: nearly all actives have a fitted effect of over 35% in size
How it was run: (§2)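 Dead-cell fluorescence measured kinetically: asymmetric cyanine dye, HEK293, 600 cells/well, 5 h settle, 23 nL cpd/DMSO, 37 C, reads 0–40 h every 8 h.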

[4] = qHTS RealTime-Glo MT Cell Viability Assay in HepG2 cells - 16 hour (AID 1224885); further: nearly all actives have a fitted effect of over 50% in size
How it was run: (§3)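 Real-time, nonlytic viability: 600 HepG2 cells/well mixed with NanoLuc enzyme plus prosubstrate; 5 h settle, compound (DMSO) added by pintool; luminescence monitored over 40 h at 37 C.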

[5] = qHTS RealTime-Glo MT Cell Viability Assay in HEK293 cells - 24 hour (AID 1224886); further: nearly all actives have a fitted effect of over 50% in size; further: potency means the concentration at half of the fitted maximal effect
How it was run: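 Cells + reagent dispensed (600 cells/well, HEK293) → 5 h at 37 C/5% CO2 → 23 nL compound in DMSO pinned → 40 h at 37 C → luminescence read at 0, 8, 16, 24, 32, 40 h.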

[6] = qHTS RealTime-Glo MT Cell Viability Assay in HEK293 cells - 8 hour (AID 1224887); further: nearly all actives have a fitted effect of over 50% in size; further: potency means the concentration at half of the fitted maximal effect
How it was run: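 600 HEK293 cells per well, dispensed already mixed with RealTime-Glo MT reagents. Compound dosing came 5 h later. The same wells were read for luminescence at 0, 8, 16, 24, 32 and 40 h of exposure at 37 C.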

[7] = A CellTox Green Cytotoxicity Assay to monitor cytotoxicity in HEK293 cells - 16 hour (AID 1224888); further: nearly all actives have a fitted effect of over 35% in size
How it was run: as §2

[8] = qHTS RealTime-Glo MT Cell Viability Assay in HepG2 cells - 0 hour (AID 1224889); further: nearly all actives have a fitted effect of over 50% in size
How it was run: as §3

[9] = A CellTox Green Cytotoxicity Assay to monitor cytotoxicity in HepG2 cells - 8 hour (AID 1224890); further: nearly all actives have a fitted effect of over 45% in size
How it was run: as §1

[10] = qHTS assay to identify small molecule antagonists of the estrogen receptor alpha (ER-alpha) signaling pathway using the BG1 cell line in the presence of 0.1 nM 17-beta-estradiol - cell viability counter screen (AID 1259241); further: nearly all actives have a fitted effect of over 40% in size; further: potency means the concentration at half of the fitted maximal effect
How it was run: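 Cytotoxicity counter-screen: live-cell protease activity measured by fluorescence (30 min reagent step) in the same wells. Cells were VM7Luc4E2 with endogenous ER-alpha and ERE-driven luciferase, treated 22 hr at 37C alongside 0.1 nM 17beta-estradiol final.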

Row | Structure (SMILES) | Potency [1] | Potency [2] | Potency [3] | Potency [4] | Potency [5] | Potency [6] | Potency [7] | Potency [8] | Potency [9] | Potency [10]
1 | CC(CO)(CO)C(=O)O | inactive | inactive | inactive | inactive | inactive | inactive | inactive | inactive | inactive | 
2 | CCN(CC)C(=O)/C(C#N)=C/c1cc(O)c(O)c([N+](=O)[O-])c1 | inactive | inactive | inactive | inactive | inactive | inactive | inactive | inactive | inactive | 
3 | CC(C)CC(O)CC(C)C | inactive | inactive | inactive | inactive | inactive | inactive | inactive | inactive | inactive | 
4 | O=C(Nc1ccc(C(=O)O)c(O)c1)c1ccccc1 | inactive | inactive | inactive | inactive | inactive | inactive | inactive | inactive | inactive | inactive
5 | CCOC(=O)Oc1ccc(CCNC(=O)[C@H](CCSC)NC(C)=O)cc1OC(=O)OCC | inactive | inactive | inactive | inactive | inactive | inactive | inactive | inactive | inactive | 
6 | COc1ccc(CCN(C)CCCN2CCc3cc(OC)c(OC)cc3CC2=O)cc1OC | inactive | inactive | inactive | inactive | inactive | inactive | inactive | inactive | inactive | inactive
7 | Nc1ccc(S(=O)(=O)NCc2ccccc2)cc1 | inactive | inactive | inactive | inactive | inactive | inactive | inactive | inactive | inactive | 
8 | Cc1oc(=O)oc1COC(=O)[C@@H]1N2C(=O)[C@@H](NC(=O)[C@H](N)c3ccccc3)[C@H]2SC1(C)C | inactive | inactive | inactive | inactive | inactive | inactive | inactive | inactive | inactive | inactive
9 | CCN(CC)CCNC(=O)c1cc(Cl)c(N)cc1OC | inactive | inactive | inactive | inactive | inactive | inactive | inactive | inactive | inactive | inactive
10 | CC[C@H]1OC(=O)[C@H](C)[C@@H](O[C@H]2C[C@@](C)(OC)[C@@H](O)[C@H](C)O2)[C@H](C)[C@@H](O[C@@H]2O[C@H](C)C[C@H](N(C)C)[C@H]2O)[C@](C)(O)C[C@@H](C)/C(=N\OCOCCOC)[C@H](C)[C@@H](O)[C@]1(C)O | inactive | inactive | inactive | inactive | inactive | inactive | inactive | inactive | inactive | 10.2 µM (active)
11 | CC(C)(C)NCC(O)COc1cccc2c1C[C@H](O)[C@H](O)C2 (some centres undefined) | inactive | inactive | inactive | inactive | inactive | inactive | inactive | inactive | inactive | 
12 | C/C(C=O)=C\c1ccccc1 | inactive | inactive | inactive | inactive | inactive | inactive | inactive | inactive | inactive | inactive
13 | CC(C)N=C=NC(C)C | inactive | inactive | inactive | inactive | inactive | inactive | inactive | inactive | inactive | 
14 | CCNc1nc(N)nc(Cl)n1 | inactive | inactive | inactive | inactive | inactive | inactive | inactive | inactive | inactive | inactive
15 | CNc1c2c(nn1C)CCCC2 | inactive | inactive | inactive | inactive | inactive | inactive | inactive | inactive | inactive | 
16 | CCN(CC)c1ccc(C(=C2C=CC(=[N+](CC)CC)C=C2)c2ccc(S(=O)(=O)O)cc2S(=O)(=O)[O-])cc1 | inactive | inactive | inactive | inactive | inactive | inactive | inactive | inactive | inactive | 
17 | O=c1[nH][nH]c(=O)c2cc([N+](=O)[O-])ccc12 | inactive | inactive | inactive | inactive | inactive | inactive | inactive | inactive | inactive | inactive
18 | Cc1ccc(N(CCO)CCO)cc1 | inactive | inactive | inactive | inactive | inactive | inactive | inactive | inactive | inactive | inactive
19 | Nc1nc(-c2ccc([N+](=O)[O-])cc2)cs1 | inactive | inactive | inactive | inactive | inactive | inactive | inactive | inactive | inactive | inactive
20 | ClC1=C(Cl)C1(Cl)Cl | inactive | inactive | inactive | inactive | inactive | inactive | inactive | inactive | inactive | 
21 | CC12CC3CC(C)(C1)CC(N)(C3)C2 | inactive | inactive | inactive | inactive | inactive | inactive | inactive | inactive | inactive | 
22 | SCCc1cnccn1 | inactive | inactive | inactive | inactive | inactive | inactive | inactive | inactive | inactive | inactive
23 | C=CC(=O)O | inactive | inactive | inactive | inactive | inactive | inactive | inactive | inactive | inactive | 
24 | CC(CCc1ccc(O)cc1)NCCc1ccc(O)c(O)c1 (centres undefined) | inactive | inactive | inactive | inactive | inactive | inactive | inactive | inactive | inactive | 

Row | Structure (SMILES) | Potency [1] | Potency [2] | Potency [3] | Potency [4] | Potency [5] | Potency [6] | Potency [7] | Potency [8] | Potency [9] | Potency [10]
25 | Cc1ccc2c(c1)CCCN2 | inactive | inactive | inactive | inactive | inactive | inactive | inactive | inactive | inactive | 
26 | Nc1ccc(N=Nc2ccc(N)cc2)cc1 | inactive | inactive | inactive | inactive | inactive | inactive | inactive | inactive | inactive | 
27 | O=C(O)CNC(=O)c1ccccc1I | inactive | inactive | inactive | inactive | inactive | inactive | inactive | inactive | inactive | 
28 | COC(OC)OC | inactive | inactive | inactive | inactive | inactive | inactive | inactive | inactive | inactive | 
29 | COc1ccc2nc(S(=O)Cc3ncc(C)c(OC)c3C)[nH]c2c1 (centres undefined) | inactive | inactive | inactive | inactive | 21.6 µM (active) and inactive | 24.3 µM (active) and inactive | inactive | inactive | inactive | inactive
30 | CCOC(=O)c1ccc(NC(=O)CN2CCCCC2)cc1 | inactive | inactive | inactive | inactive | inactive | inactive | inactive | inactive | inactive | inactive
31 | O=C1NC(=O)c2cccc3cccc1c23 | inactive | inactive | inactive | inactive | inactive | inactive | inactive | inactive | inactive | inactive
32 | Cc1cccc2sc(N)nc12 | inactive | inactive | inactive | inactive | inactive | inactive | inactive | inactive | inactive | 
33 | CCCCCc1ccco1 | inactive | inactive | inactive | inactive | inactive | inactive | inactive | inactive | inactive | 
34 | CCCC(=O)OC(=O)CCC | inactive | inactive | inactive | inactive | inactive | inactive | inactive | inactive | inactive | inactive
35 | Cc1cc([N+](=O)[O-])ccc1N | inactive | inactive | inactive | inactive | inactive | inactive | inactive | inactive | inactive | 
36 | COc1ccc(N)c([N+](=O)[O-])c1 | inactive | inactive | inactive | inactive | inactive | inactive | inactive | inactive | inactive | inactive
37 | CC(=O)NCCO | inactive | inactive | inactive | inactive | inactive | inactive | inactive | inactive | inactive | 
38 | O=C(O)/C=C/c1ccc(O)c(O)c1 | inactive | inactive | inactive | inactive | inactive | inactive | inactive | inactive | inactive | inactive
39 | O=C(O)c1cc(Cl)cc(Cl)c1O | inactive | inactive | inactive | inactive | inactive | inactive | inactive | inactive | inactive | inactive
40 | CCC1CCC(CCC(=O)O)C1 (centres undefined) | inactive | inactive | inactive | inactive | inactive | inactive | inactive | inactive | inactive | inactive
41 | O=C(O)CCCc1c[nH]c2ccccc12 | inactive | 15.5 µM (active) | inactive | inactive | inactive | inactive | inactive | inactive | inactive | inactive
42 | CSSc1ccoc1C | inactive | inactive | inactive | inactive | inactive | inactive | inactive | inactive | inactive | inactive
43 | C[C@H](CS)C(=O)N1CCC[C@H]1C(=O)O | inactive | inactive | inactive | inactive | inactive | inactive | inactive | inactive | inactive | inactive
44 | O=S(=O)(O)CO | inactive | inactive | inactive | inactive | inactive | inactive | inactive | inactive | inactive | inactive
45 | CC(=O)C(=O)CC(C)C | inactive | inactive | inactive | inactive | inactive | inactive | inactive | inactive | inactive | inactive
46 | C=CC(=O)NC(C)C | inactive | inactive | inactive | inactive | inactive | inactive | inactive | inactive | inactive | inactive
47 | COC(C)(C)OC | inactive | inactive | inactive | inactive | inactive | inactive | inactive | inactive | inactive | inactive
